Our source for the binding signal values is publication PMC7862700, “An all-to-all approach to the identification of sequence-specific readers for epigenetic DNA modifications on cytosine”.

What all share (experiment): DAPPL (digital affinity profiling via proximity ligation, sequencing); 10 mM Tris-HCl pH 7.5, 50 mM NaCl, 1 mM DTT, 4% glycerol, room temperature, 30 min; GST-TFs on glutathione beads, 16-mer random dsDNA library, 0.1% formaldehyde crosslink after washing; high values mean tight binding
In one test the target is T1, FLI1 (Homo sapiens, UniProt Q01543 1-452).
T1 sequence: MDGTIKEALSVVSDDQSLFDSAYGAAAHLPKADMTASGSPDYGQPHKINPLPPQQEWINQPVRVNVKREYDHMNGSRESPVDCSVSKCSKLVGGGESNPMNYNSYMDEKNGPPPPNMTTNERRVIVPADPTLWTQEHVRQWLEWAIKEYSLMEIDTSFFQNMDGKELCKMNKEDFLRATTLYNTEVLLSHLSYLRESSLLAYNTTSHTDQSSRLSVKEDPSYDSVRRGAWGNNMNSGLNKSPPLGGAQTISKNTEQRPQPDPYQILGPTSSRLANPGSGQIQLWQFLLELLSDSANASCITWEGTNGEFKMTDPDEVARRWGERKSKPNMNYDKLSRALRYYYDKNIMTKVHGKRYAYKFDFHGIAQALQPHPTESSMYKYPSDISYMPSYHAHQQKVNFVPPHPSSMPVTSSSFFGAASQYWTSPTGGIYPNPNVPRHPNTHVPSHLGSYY
The settings on record: protein: recombinant; tags: N-terminal GST; dsDNA, one strand shown. The gist of the method: (§1)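 Yeast served to express human transcription factors as GST fusions, which were then captured on glutathione beads and labelled with DNA barcodes. Pooled with a tag-only sample, they were incubated with 200 nmole of a 16-mer random double-stranded DNA library for 30 min at room temperature in Tris/NaCl/DTT/glycerol buffer, washed, crosslinked with 0.1% formaldehyde, ligated by proximity, amplified by PCR and sequenced. Dividing each hexamer's read frequency for a factor by its frequency for the tag-only sample gives the binding signal.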

A further test addresses T2, ELK1 (Homo sapiens, UniProt P19419 1-428).
T2 sequence: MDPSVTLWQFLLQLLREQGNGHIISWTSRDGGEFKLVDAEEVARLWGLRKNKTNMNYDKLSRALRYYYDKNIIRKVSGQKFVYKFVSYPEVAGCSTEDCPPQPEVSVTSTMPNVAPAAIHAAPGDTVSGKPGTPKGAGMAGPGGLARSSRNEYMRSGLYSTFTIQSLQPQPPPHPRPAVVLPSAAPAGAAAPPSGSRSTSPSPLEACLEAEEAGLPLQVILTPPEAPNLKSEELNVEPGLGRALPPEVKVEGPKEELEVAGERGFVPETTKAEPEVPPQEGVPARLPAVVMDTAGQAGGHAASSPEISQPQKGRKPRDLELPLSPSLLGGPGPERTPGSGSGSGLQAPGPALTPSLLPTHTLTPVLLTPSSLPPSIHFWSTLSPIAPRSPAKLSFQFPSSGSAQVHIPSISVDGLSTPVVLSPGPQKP
The conditions noted are these: protein: recombinant; tags: N-terminal GST; dsDNA, one strand shown. Summed up:
as §1

For the next test, the target named is T3, GABPA (Homo sapiens, UniProt Q06546 1-454).
T3 sequence: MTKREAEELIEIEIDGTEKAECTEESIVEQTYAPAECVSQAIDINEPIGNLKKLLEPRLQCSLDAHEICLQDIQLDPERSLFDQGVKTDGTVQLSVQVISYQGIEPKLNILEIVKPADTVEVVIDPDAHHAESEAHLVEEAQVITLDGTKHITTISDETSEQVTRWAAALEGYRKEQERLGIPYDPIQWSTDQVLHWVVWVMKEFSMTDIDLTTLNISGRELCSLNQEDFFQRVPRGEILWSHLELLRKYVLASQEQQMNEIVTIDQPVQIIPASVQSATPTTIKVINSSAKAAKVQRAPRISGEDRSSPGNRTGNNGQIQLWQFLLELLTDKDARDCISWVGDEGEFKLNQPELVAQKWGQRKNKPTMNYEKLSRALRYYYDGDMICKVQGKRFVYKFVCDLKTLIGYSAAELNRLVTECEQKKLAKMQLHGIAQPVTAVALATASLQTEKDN
The settings on record: protein: recombinant; tags: N-terminal GST; dsDNA, one strand shown. The gist of the method: as §1

A further test concerns the target T4, ERG (Homo sapiens, UniProt P11308 1-479).
T4 sequence: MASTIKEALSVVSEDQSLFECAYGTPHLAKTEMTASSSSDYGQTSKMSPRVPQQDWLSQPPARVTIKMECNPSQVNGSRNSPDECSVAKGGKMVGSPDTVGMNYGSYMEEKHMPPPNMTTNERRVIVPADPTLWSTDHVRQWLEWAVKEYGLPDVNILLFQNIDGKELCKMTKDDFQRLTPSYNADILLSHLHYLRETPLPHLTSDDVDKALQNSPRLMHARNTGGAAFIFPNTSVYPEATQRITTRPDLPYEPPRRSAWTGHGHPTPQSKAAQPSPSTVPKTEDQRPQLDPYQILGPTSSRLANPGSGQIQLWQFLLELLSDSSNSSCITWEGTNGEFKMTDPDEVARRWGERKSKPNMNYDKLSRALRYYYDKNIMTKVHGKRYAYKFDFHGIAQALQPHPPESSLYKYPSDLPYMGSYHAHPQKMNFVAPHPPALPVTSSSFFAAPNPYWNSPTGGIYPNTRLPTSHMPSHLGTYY
The settings on record: protein: recombinant; tags: N-terminal GST; dsDNA, one strand shown. Summed up: as §1

Another test has as its target ELF1 (Homo sapiens, UniProt P32519 1-619). The conditions noted are these: protein: recombinant; tags: N-terminal GST; dsDNA, one strand shown. Summed up:
as §1

For another test, the target named is T5, EHF (Homo sapiens, UniProt Q9NZC4 1-300).
T5 sequence: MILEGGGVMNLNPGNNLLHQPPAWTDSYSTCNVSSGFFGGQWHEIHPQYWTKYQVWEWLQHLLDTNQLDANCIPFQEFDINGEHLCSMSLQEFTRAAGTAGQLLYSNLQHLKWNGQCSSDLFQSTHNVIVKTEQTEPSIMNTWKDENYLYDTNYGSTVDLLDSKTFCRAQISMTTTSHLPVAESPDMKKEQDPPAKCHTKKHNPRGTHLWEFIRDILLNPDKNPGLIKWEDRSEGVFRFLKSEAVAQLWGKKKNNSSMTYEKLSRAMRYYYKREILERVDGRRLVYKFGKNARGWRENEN
The settings on record: protein: recombinant; tags: N-terminal GST; dsDNA, one strand shown. Summed up: as §1

For a further test, the target named is SPI1 (Homo sapiens, UniProt P17947 1-270). The conditions noted are these: protein: recombinant; tags: N-terminal GST; dsDNA, one strand shown. The gist of the method: as §1
The next test addresses SPIB (Homo sapiens, UniProt Q01892 1-262). The settings on record: protein: recombinant; tags: N-terminal GST; dsDNA, one strand shown. The gist of the method:
as §1

Another test concerns the target T6, ELK3 (Homo sapiens, UniProt P41970 1-407).
T6 sequence: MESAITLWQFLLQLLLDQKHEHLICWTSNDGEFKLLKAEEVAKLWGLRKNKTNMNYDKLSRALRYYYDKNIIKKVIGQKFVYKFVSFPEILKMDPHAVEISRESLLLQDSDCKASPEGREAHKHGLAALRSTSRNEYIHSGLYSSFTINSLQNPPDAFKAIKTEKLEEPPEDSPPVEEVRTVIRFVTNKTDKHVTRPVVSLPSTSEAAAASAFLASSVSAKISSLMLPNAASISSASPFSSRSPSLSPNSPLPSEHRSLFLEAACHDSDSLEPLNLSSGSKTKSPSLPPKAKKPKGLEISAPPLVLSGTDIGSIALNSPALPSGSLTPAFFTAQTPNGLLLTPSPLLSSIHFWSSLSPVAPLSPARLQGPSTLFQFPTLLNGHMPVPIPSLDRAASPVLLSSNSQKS
The conditions noted are these: protein: recombinant; tags: N-terminal GST; dsDNA, one strand shown. Summed up:
as §1

For another test, the target named is T7, FEV (Homo sapiens, UniProt Q99581 1-238).
T7 sequence: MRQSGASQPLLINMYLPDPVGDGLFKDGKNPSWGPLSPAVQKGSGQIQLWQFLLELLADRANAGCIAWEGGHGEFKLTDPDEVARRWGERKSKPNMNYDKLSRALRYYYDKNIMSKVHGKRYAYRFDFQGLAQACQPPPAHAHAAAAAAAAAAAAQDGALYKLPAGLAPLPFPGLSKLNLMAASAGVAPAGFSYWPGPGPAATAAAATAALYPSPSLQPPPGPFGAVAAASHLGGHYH
The settings on record: protein: recombinant; tags: N-terminal GST; dsDNA, one strand shown. Summed up:
as §1

The target of a further test is ETV5 (Homo sapiens, UniProt P41161 1-510). The conditions noted are these: protein: recombinant; tags: N-terminal GST; dsDNA, one strand shown. The gist of the method:
as §1

The target of another test is HSF1 (Homo sapiens, UniProt Q00613 1-529). The conditions noted are these: protein: recombinant; tags: N-terminal GST; chain copies: 3; dsDNA, one strand shown. Summed up: as §1
Chain of HSF1 (Q00613 whole entry): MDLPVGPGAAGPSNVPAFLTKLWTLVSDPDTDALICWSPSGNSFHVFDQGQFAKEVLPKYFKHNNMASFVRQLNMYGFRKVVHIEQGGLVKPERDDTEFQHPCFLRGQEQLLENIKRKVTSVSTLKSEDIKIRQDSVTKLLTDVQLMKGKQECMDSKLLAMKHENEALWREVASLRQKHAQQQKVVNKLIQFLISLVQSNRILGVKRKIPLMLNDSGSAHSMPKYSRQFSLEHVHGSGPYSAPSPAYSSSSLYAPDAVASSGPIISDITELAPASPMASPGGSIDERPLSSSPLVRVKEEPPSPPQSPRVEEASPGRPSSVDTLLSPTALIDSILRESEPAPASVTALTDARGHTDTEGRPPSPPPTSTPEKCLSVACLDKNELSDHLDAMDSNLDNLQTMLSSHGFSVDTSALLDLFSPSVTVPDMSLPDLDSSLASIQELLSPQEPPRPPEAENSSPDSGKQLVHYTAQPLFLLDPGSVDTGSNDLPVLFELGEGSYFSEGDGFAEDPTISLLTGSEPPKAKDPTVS
A further test addresses T8, SPIC (Homo sapiens, UniProt Q8N5J4 1-248).
T8 sequence: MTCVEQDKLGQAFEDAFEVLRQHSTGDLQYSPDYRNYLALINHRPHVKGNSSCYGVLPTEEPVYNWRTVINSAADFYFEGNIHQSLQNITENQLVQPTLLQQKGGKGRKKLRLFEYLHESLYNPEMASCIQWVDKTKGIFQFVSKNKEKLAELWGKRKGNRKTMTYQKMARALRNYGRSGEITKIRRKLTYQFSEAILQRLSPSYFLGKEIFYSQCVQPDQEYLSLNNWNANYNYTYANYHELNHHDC
The conditions noted are these: protein: recombinant; tags: N-terminal GST; dsDNA, one strand shown. Summed up: as §1

A further test concerns the target ELF4 (Homo sapiens, UniProt Q99607 1-663). The settings on record: protein: recombinant; tags: N-terminal GST; dsDNA, one strand shown. Summed up: as §1
The target in the next test is T9, ETV2 (Homo sapiens, UniProt O00321 1-342).
T9 sequence: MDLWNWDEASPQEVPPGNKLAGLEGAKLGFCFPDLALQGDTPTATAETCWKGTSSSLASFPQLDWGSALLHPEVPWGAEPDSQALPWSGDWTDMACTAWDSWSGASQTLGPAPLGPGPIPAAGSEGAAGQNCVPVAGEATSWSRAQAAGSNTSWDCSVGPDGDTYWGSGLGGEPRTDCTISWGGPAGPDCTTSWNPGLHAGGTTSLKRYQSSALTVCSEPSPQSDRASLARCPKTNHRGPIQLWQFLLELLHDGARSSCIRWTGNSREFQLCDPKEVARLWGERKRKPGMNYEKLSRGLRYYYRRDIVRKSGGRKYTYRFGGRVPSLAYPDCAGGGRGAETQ
The settings on record: protein: recombinant; tags: N-terminal GST; dsDNA, one strand shown. Summed up: as §1

For the next test, the target named is T10, ELF3 (Homo sapiens, UniProt P78545 1-371).
T10 sequence: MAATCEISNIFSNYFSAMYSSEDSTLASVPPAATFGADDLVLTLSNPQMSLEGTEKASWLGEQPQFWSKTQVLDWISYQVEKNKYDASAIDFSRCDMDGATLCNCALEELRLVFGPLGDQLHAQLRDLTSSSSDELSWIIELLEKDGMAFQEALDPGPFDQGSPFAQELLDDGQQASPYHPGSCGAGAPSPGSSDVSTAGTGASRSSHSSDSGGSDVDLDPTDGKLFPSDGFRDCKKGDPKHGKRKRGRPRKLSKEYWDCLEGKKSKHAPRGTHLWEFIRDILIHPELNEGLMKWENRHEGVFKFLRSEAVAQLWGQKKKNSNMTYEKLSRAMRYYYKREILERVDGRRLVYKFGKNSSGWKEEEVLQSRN
The conditions noted are these: protein: recombinant; tags: N-terminal GST; dsDNA, one strand shown. Summed up: as §1

The target in another test is CRX (Homo sapiens, UniProt O43186 1-299). The settings on record: protein: recombinant; tags: N-terminal GST; dsDNA, one strand shown. The gist of the method: as §1
Chain of CRX (O43186 whole entry): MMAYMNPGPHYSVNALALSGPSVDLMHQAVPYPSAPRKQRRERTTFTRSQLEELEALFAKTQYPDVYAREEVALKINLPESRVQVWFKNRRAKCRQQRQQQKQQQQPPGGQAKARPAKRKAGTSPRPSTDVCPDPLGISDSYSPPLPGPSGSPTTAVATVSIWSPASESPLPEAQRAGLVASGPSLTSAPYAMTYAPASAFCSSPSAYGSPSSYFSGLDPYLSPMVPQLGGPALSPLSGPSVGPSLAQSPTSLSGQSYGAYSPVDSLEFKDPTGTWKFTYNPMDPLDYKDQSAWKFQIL
Another test concerns the target ETV1 (Homo sapiens, UniProt P50549 1-477). The conditions noted are these: protein: recombinant; tags: N-terminal GST; dsDNA, one strand shown. The gist of the method:
as §1

Chain of SPIB (Q01892 whole entry): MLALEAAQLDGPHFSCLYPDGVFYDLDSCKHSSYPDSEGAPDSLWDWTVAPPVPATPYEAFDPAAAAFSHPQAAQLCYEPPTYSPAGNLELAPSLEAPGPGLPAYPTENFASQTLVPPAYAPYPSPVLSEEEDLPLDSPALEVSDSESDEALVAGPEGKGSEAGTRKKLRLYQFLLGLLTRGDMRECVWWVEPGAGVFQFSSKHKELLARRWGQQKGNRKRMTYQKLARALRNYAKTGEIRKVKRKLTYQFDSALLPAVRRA
Chain of ELF1 (P32519 whole entry): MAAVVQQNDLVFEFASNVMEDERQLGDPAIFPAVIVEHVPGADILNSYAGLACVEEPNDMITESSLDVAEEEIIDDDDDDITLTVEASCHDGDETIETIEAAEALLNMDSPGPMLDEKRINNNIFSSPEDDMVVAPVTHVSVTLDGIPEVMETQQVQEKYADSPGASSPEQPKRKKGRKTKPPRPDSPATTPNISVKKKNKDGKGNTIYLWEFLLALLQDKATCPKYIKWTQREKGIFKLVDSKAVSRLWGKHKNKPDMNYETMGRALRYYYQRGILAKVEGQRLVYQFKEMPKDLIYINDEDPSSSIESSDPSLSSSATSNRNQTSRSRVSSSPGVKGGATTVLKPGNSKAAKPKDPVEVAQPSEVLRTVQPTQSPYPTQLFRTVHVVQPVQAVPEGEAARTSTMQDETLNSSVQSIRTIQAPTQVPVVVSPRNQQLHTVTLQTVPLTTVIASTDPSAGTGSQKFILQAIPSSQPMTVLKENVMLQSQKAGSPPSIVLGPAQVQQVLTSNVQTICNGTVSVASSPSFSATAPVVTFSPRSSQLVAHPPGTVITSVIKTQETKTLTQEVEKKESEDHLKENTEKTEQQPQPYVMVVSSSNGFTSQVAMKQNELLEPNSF
Chain of ELF4 (Q99607 whole entry): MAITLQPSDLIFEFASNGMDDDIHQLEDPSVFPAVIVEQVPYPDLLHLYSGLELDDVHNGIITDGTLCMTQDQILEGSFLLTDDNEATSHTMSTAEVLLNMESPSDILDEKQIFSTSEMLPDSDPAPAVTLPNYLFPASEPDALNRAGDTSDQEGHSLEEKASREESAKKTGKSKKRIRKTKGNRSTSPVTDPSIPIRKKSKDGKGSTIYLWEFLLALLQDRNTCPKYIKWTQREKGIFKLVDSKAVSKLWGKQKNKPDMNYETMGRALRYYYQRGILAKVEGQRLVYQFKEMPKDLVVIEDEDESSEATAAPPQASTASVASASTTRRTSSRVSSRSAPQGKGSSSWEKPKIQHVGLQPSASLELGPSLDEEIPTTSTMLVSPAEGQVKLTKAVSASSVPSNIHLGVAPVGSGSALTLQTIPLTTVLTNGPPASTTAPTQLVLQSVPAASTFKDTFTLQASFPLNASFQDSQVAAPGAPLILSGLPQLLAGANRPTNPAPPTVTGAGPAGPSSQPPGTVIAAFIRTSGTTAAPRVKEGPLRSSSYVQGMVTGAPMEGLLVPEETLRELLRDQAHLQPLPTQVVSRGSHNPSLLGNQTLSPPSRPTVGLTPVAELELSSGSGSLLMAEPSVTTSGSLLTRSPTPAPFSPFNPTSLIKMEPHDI
Chain of ETV5 (P41161 whole entry): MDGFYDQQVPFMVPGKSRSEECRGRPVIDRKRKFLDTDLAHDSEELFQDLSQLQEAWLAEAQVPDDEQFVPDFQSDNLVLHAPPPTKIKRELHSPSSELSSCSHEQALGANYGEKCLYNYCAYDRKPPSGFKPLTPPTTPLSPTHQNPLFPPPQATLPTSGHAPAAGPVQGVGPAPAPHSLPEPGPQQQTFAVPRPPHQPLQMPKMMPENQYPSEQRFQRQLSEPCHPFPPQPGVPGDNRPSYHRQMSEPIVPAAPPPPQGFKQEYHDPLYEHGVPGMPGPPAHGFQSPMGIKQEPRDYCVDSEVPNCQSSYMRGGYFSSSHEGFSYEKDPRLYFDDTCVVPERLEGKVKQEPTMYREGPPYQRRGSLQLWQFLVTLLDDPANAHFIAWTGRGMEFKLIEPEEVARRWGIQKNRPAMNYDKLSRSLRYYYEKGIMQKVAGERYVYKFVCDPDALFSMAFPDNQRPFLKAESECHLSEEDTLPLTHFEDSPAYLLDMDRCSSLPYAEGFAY
Chain of ETV1 (P50549 whole entry): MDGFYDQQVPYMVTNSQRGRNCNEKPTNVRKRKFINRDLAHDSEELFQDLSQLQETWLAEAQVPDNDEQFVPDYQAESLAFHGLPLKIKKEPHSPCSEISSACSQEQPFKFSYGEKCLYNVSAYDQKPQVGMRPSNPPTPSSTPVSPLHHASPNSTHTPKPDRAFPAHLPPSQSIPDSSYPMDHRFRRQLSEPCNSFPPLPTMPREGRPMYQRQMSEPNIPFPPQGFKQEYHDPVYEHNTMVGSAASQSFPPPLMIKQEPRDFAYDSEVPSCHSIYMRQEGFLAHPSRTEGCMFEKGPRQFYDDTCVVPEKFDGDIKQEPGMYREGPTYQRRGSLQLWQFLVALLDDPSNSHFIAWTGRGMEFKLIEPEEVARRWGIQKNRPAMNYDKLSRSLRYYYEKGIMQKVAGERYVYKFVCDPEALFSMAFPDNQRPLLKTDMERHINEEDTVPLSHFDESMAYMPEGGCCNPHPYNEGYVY

Consider ATCAAT, for which the binding signal with FLI1 is 1.12 fold enrichment (6-mer frequency, TF over GST control); with ELK1, 1.01 fold enrichment (6-mer frequency, TF over GST control); with GABPA it was 1.16 fold enrichment (6-mer frequency, TF over GST control); with ERG, 1.04 fold enrichment (6-mer frequency, TF over GST control); with ELF1 it was 1.15 fold enrichment (6-mer frequency, TF over GST control); with EHF, 1.02 fold enrichment (6-mer frequency, TF over GST control). In addition, the binding signal with SPI1 is 1.06 fold enrichment (6-mer frequency, TF over GST control); in the test with SPIB, 1.07 fold enrichment (6-mer frequency, TF over GST control); with ELK3, 1.06 fold enrichment (6-mer frequency, TF over GST control); with FEV, 1.05 fold enrichment (6-mer frequency, TF over GST control); with ETV5 it was 1.1 fold enrichment (6-mer frequency, TF over GST control); in the test with HSF1, 1.14 fold enrichment (6-mer frequency, TF over GST control). Besides, the binding signal in the test with SPIC is 1.06 fold enrichment (6-mer frequency, TF over GST control); with ELF4, 1.1 fold enrichment (6-mer frequency, TF over GST control); in the test with ETV2, 1.16 fold enrichment (6-mer frequency, TF over GST control); in the test with ELF3 it was 1.12 fold enrichment (6-mer frequency, TF over GST control); with CRX, 1.32 fold enrichment (6-mer frequency, TF over GST control); in the test with ETV1, 1.06 fold enrichment (6-mer frequency, TF over GST control).
